Screens as filed in PubChem.
Many of the other results were omitted from the sample, so hits are more common in it than they were.
Pf apPOL inh = Pf-apPOL inhibitors, biochemical, fluorescence | Plasmodium falciparum apicoplast DNA polymerase (apPOL) | Recombinant Pf-apPOL, molecular beacon fluorescence, 1.5 h | inhibition, % at 10 µM | 210,000 compounds, 0.25% hits | AID 1794808, 2022
mHTT-CaM PPI inh = mutant huntingtin-calmodulin interaction inhibitors – biochemical, AlphaScreen, primary screen | inhibition, % at 15 µM | 190,000 compounds, 3.6% hits | AlphaScreen His-mHTT/GST-CaM binding, luminescence;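 note: 0% = both proteins with DMSO and 100% = one protein alone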
Starred values were filed as active, the others as inactive; i = inactive; · = no result shown. Cut-off read from the data, not from the text of the source: active = inhibition above about 50%; inactive = the rest.

SMILES	Pf apPOL inh	mHTT-CaM PPI inh
COc1ccc(C2Oc3c(Br)cc(Br)cc3C=C2[N+](=O)[O-])cc1OC (stereo unspecified)	-7	69*
N#Cc1ccc(CN2CCCC(c3nc(-c4cccnc4)n[nH]3)C2)cc1 (stereo unspecified)	6	-12
O=C1c2ccc([N+](=O)[O-])cc2C(=O)N1CCc1nc2ccccc2c(=O)o1	-1	-2
CCN(CC)c1ccc(C2NN=C(Cc3ccccc3)S2)cc1 (stereo unspecified)	-14	85*
CC(=O)N1CCN(Cc2cnoc2-c2cccc(C)c2)CC1	-3	3
COCCN=C1Nc2ccccc2NC12CCCN(C(=O)c1ccccc1C)C2 (stereo unspecified)	-3	5
O=S1(=O)CC(Cl)C(S(=O)(=O)c2ccccc2)C1 (stereo unspecified)	-2	-7
Cc1ccc(Oc2nccnc2N2CCC(C(=O)NCc3ccccc3F)CC2)cc1	3	1
Cc1cc2n(n1)CCCN2C(=O)CCC(=O)N1CCN(c2cc(Cl)ccc2C)CC1	0	87*
COc1ccc(NC(=O)N2CC=C(c3cn(C(C)C)c4ncccc34)CC2)cc1Cl	-5	10
Cc1ccc2[nH]c3c(c2c1)CCCC3NCCCN(C)C (stereo unspecified)	-1	36
COc1ccc(NC(=O)Cn2[nH]c(-c3ccc(F)cc3)cc2=O)c(C)c1	5	10
Cc1ccc(NC(=O)/C(=C\c2ccc3c(c2)OCO3)NC(=O)c2ccccc2Cl)cc1F	2	0
N#Cc1c(-n2cccc2/C=N/O)sc2c1CCCC2	2	i
Cc1sc2cc(C(=O)N3CCOCC3)[nH]c2c1CN1CCOCC1	0	100*
CCc1cc(C(=O)O)c(NC(=O)c2ccccc2I)s1	10	7
COc1ccccc1OCCOc1cc(Cl)ccc1Cl	4	-17
CCN1c2cc(C)ccc2-n2cccc2C12CCN(C(=O)Nc1ccccc1F)CC2	-3	31
Cc1ccc(S(=O)(=O)Nc2ccccn2)cc1	-8	-8
O=C(COc1cccc(Cl)c1)NCc1ccco1	-20	-4
O=[N+]([O-])c1ccc(NCCNS(=O)(=O)Cc2ccccc2)cc1	-4	6
COc1ccc(C(=O)N2CCCC(c3ccnc(Nc4cccc(F)c4)n3)C2)c(OC)c1 (stereo unspecified)	-5	-8
Cc1cc(I)ccc1Nc1c([N+](=O)[O-])cc([N+](=O)[O-])c2cccnc12	-4	46
COc1ccc(Nc2c(C(=O)N3CCC(C)CC3)cnc3nc(C)ccc23)cc1	-1	2
CC(C)CC1C(=O)N(Cc2cn(Cc3ccco3)nn2)CCS(=O)(=O)N1Cc1ccc(-c2ccncc2)cc1 (stereo unspecified)	-5	33
SMILES	Pf apPOL inh	mHTT-CaM PPI inh
CCCC1c2ccc(C)n2CCN1C(=O)Nc1ccc(F)c(Cl)c1 (stereo unspecified)	2	90*
COCCN=C1Nc2ccccc2NC12CCCN(C(=O)c1n[nH]c3ccccc13)C2 (stereo unspecified)	-7	76*
COc1ccc(C(C[N+](=O)[O-])Sc2cccc3cccnc23)cc1 (stereo unspecified)	-4	100*
CCCN1CCN(c2ncc3c(n2)CCN(Cc2ccc(N(C)C)cc2)C3)CC1	-4	53*
CCC1CN2C=NC(N3CCN(C(=O)CCc4c(C)noc4C)CC3)=CC2=N1 (stereo unspecified)	-4	-1
COCCN=C1Nc2ccccc2NC12CCCN(C(=O)Nc1ccc(C)cc1C)C2 (stereo unspecified)	-9	100*
Cc1ccc(Cl)cc1N1CCN(CC(O)c2ccc3c(c2)CCN3)CC1 (stereo unspecified)	-4	71*
COc1ccccc1N1CCN(C(=O)C2CCc3sc(C(=O)N(C)C)cc3C2)CC1 (stereo unspecified)	-2	10
COc1cccc2sc(N3CCc4ccccc4C3)nc12	-8	93*
CN(CC(=O)Nc1cccc(F)c1)S(=O)(=O)c1ccc2[nH]c3c(c2c1)CCCC3	-1	42
COCCn1c(CC2CCN(C(=O)Nc3cc(F)cc(F)c3)C2)nc2cccnc21 (stereo unspecified)	-5	-4
O=C1c2ccccc2C(=O)c2cc(S(=O)(=O)Nc3ccccc3F)ccc21	-2	26
CC1=C(c2ccc(Cl)cc2)NN=C(N=Cc2ccco2)S1	0	17
O=C1N=c2ccc(F)cc2=C1c1sc(Nc2ccc(F)cc2)nc1O	-13	22
O=C(NC1CCN(C(=O)c2ccccc2)C1)C1CCC1 (stereo unspecified)	3	-5
Cc1nc(-c2ccc(F)cc2)sc1C(=O)N1CCC(C(C)C(=O)NCCN(C)C)CC1 (stereo unspecified)	-7	2
COc1ccc(-c2ccc3nc(C(=O)NCC4CC4)cn3c2)cc1	7	9
COc1cc(OC)c2ccc(=O)oc2c1C(CCN1CCCC(C)C1)c1ccc(N(C)C)cc1 (stereo unspecified)	-1	54*
COc1cc(C2Nc3cccc4cccc(c34)N2)cc(OC)c1OC	9	28
N#CCSc1sc2c(O)cc(=O)[nH]c2c1C#N	·	-1
Cc1cc(=O)n2[nH]c(C)c(-c3ccc(Cl)cc3)c2n1	-7	-3
CN(C)c1nc2cc(C(=O)N3CCCC3)sc2n1-c1ccccc1	-2	50*
O[C@H]1C[C@H](c2ccccc2)N(Cc2cccs2)C[C@@H]1n1cc(C2CC2)nn1	-3	74*
CSc1ccc(Cc2nnc(NC(=O)c3cc(C)oc3C)o2)cc1	-4	48
Cc1cc2cc(CNC(=O)c3ccccc3[N+](=O)[O-])ccc2n1C	-13	25
SMILES	Pf apPOL inh	mHTT-CaM PPI inh
C=CCOc1ccc(/C=C2/SC(=Nc3cccc(C(=O)O)c3)NC2=O)cc1OC	-5	58*
Cc1ccc(C(O)=C2C(=O)C(=O)N(c3ccccn3)C2c2cccc([N+](=O)[O-])c2)cc1 (stereo unspecified)	-12	16
Cc1noc(C)c1C(=O)NNC(=O)c1ccc(C(F)(F)F)cc1	-2	·
O=[N+]([O-])c1cccc(CN2CCN(C/C=C/c3ccccc3)CC2)c1	-12	51*
Cc1ccc(C(=O)N2CCC(CCNS(=O)(=O)c3ccccc3Cl)CC2)cc1	-6	43
O=C(CSc1nnc(-c2ccco2)c(-c2ccco2)n1)Nc1ccc(Cl)cc1Cl	-4	85*
Cc1cc(Nc2ccc(C(N)=O)cc2)nc(-n2nc(C)cc2C)n1	4	95*
Fc1ccc(C2Nc3cccc4cccc(c34)N2)cc1	·	52*
Cc1cccc(C)c1NC(=O)CN(C)S(=O)(=O)c1ccc2[nH]c3c(c2c1)CCCC3	-3	26
O=C(c1ccccc1Br)N1CCc2nc(-c3ccccc3)ncc2C1	1	0
Fc1ccc(C2Oc3ccccc3C3=C2C(c2cccs2)n2ncnc2N3)cc1 (stereo unspecified)	-3	61*
Cc1nc(Nc2ccc(O)cc2)nc(Nc2ccc(O)cc2)c1[N+](=O)[O-]	0	57*
CCCCNC(=O)c1cc2c(n(-c3ccc(OC)cc3)c1=O)CC(C)(C)CC2=O	-8	2
CN1/C(=C/C=C/c2ccc3ccccc3[n+]2C)C=Cc2ccccc21	-3	100*
